Laboratory results from PubChem BioAssay AID1866 (The Scripps Research Institute Molecular Screening Center, 2009).
Hit rate of the full screen: of about 1,300 compounds, about 40 (3%) were called active.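 How the source made its calls: active means inhibition above that campaign's mean inhibition plus 3 SD (cut at about 0.46% in these data); inactive means the rest.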 The list is a sample of the results.

target: Beta-lactamase TEM (Escherichia coli) (UniProt P62593); experiment: inhibition of purified E. coli TEM-1 enzyme – biochemical, epi-absorbance, HTS, counter-screen for VIM-2 inhibitor project (AID 1866); details: Purified TEM-1, nitrocefin hydrolysis, epi-absorbance fluorescence; at 5.6 µM; stronger effect = higher value;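 further: 0% = TEM-1 with DMSO and 100% = TEM-1 with 100 µM potassium clavulanate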
Sequence (P62593 whole entry, looked up): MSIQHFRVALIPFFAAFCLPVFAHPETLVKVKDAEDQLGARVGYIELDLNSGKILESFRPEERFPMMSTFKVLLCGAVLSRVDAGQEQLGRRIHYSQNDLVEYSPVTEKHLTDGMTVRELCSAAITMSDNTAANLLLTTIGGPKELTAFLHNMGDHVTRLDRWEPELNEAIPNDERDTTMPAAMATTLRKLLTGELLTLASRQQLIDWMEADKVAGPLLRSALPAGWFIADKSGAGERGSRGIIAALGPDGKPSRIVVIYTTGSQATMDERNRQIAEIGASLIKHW

Compound	inhibition
COc1ccc(CCn2c(=N)c(C(=O)NCC3CCCO3)cc3c(=O)n4cccc(C)c4nc32)cc1OC (configuration not stated)	-5.02% (inactive)
Cc1nc2ccccc2c2oc(C(=O)NCCCN3CCC(C)CC3)cc12	-6.75% (inactive)
CNC(=O)c1ccsc1NC(=O)c1ccc(S(=O)(=O)N2CCOCC2)cc1	-7.75% (inactive)
Fc1ccc(-c2ccc(CNCc3ccccn3)o2)cc1Cl	-5.72% (inactive)
CCN(CC)c1ccc2cc(C(N)=O)/c(=N\NC(=O)c3ccncc3)oc2c1	-8.43% (inactive)
O=C(COc1cc2oc(=O)c3c(c2cc1Cl)CCC3)NCCCN1CCOCC1	-0.53% (inactive)
CCN1CCN(CCNC(=O)c2ccc3c(c2)NC(=O)/C(=C\c2ccc(OC)c(OC)c2)S3)CC1	-9.31% (inactive)
COc1ccc(-c2nn3c(-c4ccccc4)nnc3s2)cc1OC	-11.4% (inactive)
CCOC(=O)N1CCN(C(=O)C2CCN(c3ncnc4c3sc3cccc(F)c34)CC2)CC1	-5.6% (inactive)
CCN(CC)CCOc1ccc2c(c1)C(=NNC(=O)c1ccccn1)c1cc(OCCN(CC)CC)ccc1-2	-8.91% (inactive)
COc1ccc(Nc2cc(C)nc(-n3nc(C)cc3C)n2)cc1	-7.46% (inactive)
NC(=O)C1CCN(C(=O)COc2ccc3c4c(c(=O)oc3c2)CCC4)CC1	-5.63% (inactive)
Cn1c(-c2sccc2OCc2cccc(C(F)(F)F)c2)n[nH]c1=S	-7.73% (inactive)
CCOc1cc(/C=C2\SC(N3CCCCC3)=NC2=O)ccc1O	-8.67% (inactive)
COC(=O)c1c(NC(=O)c2ccc(S(=O)(=O)N3CCOCC3)cc2)sc2c1CCN(C(C)C)C2	-6.47% (inactive)
Cc1ccc(Cl)cc1-c1ccc(/C=N/n2cnnc2)o1	-6.18% (inactive)
CCN1CCCC1CNC(=O)c1cc2c(=O)n(C)c3ccccc3c2n1C (configuration not stated)	-6.31% (inactive)
COc1ccc(Cc2nnc(NS(=O)(=O)Cc3ccccc3)s2)cc1	-3.28% (inactive)
Cc1cc(NCc2ccco2)n2c(nc3ccccc32)c1C#N	-6.6% (inactive)
CC(=O)c1ccc(-c2ccc(Cn3c(C)nc4cc(N)c(C)nc43)cc2)cc1	-6.56% (inactive)
CC(NS(=O)(=O)c1ccccc1)c1n[nH]c(=S)n1-c1ccccc1 (configuration not stated)	-5.56% (inactive)
O=C1Nc2cc(C(=O)N3CCC(N4CCCCC4)CC3)ccc2S/C1=C\c1ccccc1	-5.79% (inactive)
CCc1cc(=O)oc2cc(C)cc(OCC(=O)N3CCC[C@@H]3C(=O)O)c12	-5.9% (inactive)
O=C(NC(=S)Nc1ccccc1C(=O)O)c1ccc(-c2ccc(Br)cc2)o1	-8.31% (inactive)
CN(C)CCNc1ccc(-c2n[nH]c(=O)c3ccccc23)cc1[N+](=O)[O-]	-7.17% (inactive)
Cc1cc(-c2ccc(/C=N/n3cnnc3)o2)c([N+](=O)[O-])cc1C	-5.24% (inactive)

Compound	inhibition
C=CCn1c(-c2ccccc2OCC)n[nH]c1=S	-3.6% (inactive)
CC(C)(C)CC(=O)Nc1nnc(SCC(=O)NCc2cccs2)s1	-5.92% (inactive)
CCOc1cc(/C=C2\SC(N3CCCC(C)C3)=NC2=O)ccc1O (configuration not stated)	-1.56% (inactive)
O=c1[nH]c(-c2ccccc2)c(-c2ccccc2)[nH]1	-4.67% (inactive)
COc1nc(N=C(N)N)nc2c(C)cccc12	-4.69% (inactive)
CN1CCN(c2ccc(NC(=O)c3ccc4c(c3)[nH]c(=O)n4Cc3ccc(F)cc3)cc2)CC1	-7.55% (inactive)
CC1CCCC(C)N1CCCNC(=O)c1cc2c(=O)n(C)c3ccccc3c2n1C (configuration not stated)	-6.6% (inactive)
Cn1c2ccccc2c(=O)c2c(O)cccc21	-0.94% (inactive)
CCCc1ccc(OCCNC(=O)c2ccco2)cc1	-6.4% (inactive)
COC(=O)c1ccc(-c2noc(CN(Cc3ccccn3)CC3CCCO3)n2)cc1 (configuration not stated)	-7.22% (inactive)
COc1cc(/C=N/Nc2nn3cnnc3c3ccccc23)cc(OC)c1OC	-3.82% (inactive)
COc1cc(NC(=O)C2=C(C)OCCS2)c(Cl)cc1C(=O)NCCN1CCN(C)CC1	-9.7% (inactive)
Nc1nnc2c(C(F)(F)F)nc3ccccc3n12	-1.12% (inactive)
Cc1cc(C)c2nc3nc(C)cc(C)c3c(N)c2c1	-4.56% (inactive)
CCC1CCCCN1CCCNC(=O)c1cc2c(Cl)nc3ccccc3c2s1 (configuration not stated)	-6.12% (inactive)
Clc1cc(-c2ccc(/C=N/n3cnnc3)o2)ccc1Br	-5.72% (inactive)
CCN1CCN(C(=O)Cn2nc(C)n3c(cc4c(OC)cccc43)c2=O)CC1	-7.04% (inactive)
Cn1c(=O)c2c(nc(N3CCOCC3)n2CCNC2=NCCC2)n(C)c1=O	-4.49% (inactive)
COc1ccc(/C=N/N(C)C2=NS(=O)(=O)c3ccccc32)cc1OC	-6.76% (inactive)
COc1cc(-c2nn3c(-c4cccc(C)c4)nnc3s2)cc(OC)c1OC	-6.23% (inactive)
Cc1cccn2c(=O)c(C=O)c(Nc3ccc(S(N)(=O)=O)cc3)nc12	-4.52% (inactive)
O=C(NCCCN1CCOCC1)c1cnn2c(-c3ccccc3)cc(-c3ccccc3)nc12	-5.7% (inactive)
CCOCCCNc1c(CC)c(C)c(C#N)c2nc3ccccc3n12	-5.82% (inactive)
Cc1ccc2nc(C)c3c(c2c1)N(c1ccccc1)CC3	-5.53% (inactive)
Nc1cccc2c1C(=O)N(Cc1nnc(-c3ccccc3Br)o1)C2=O	-0.93% (inactive)
Cc1cc([N+](=O)[O-])c(-c2ccc(/C=N/n3cnnc3)o2)cc1Cl	-6.25% (inactive)
